Assay results taken from the supplement of paper PMC7411640.
Counter-ions that a name gives are not always drawn.

system: MDA-MB-468; experiment: phospho-S6 immunofluorescence (DAPI-normalised), per-plate z-score; higher = higher phospho-S6 signal (less pathway suppression); conditions: co-treatment: vehicle; 24 h
Procedure: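 GPCR-targeted compound library (MedChemExpress HY-L006) tested on MDA-MB-468 PTEN-null TNBC cells in 384-well plates at 0.1, 1 or 10 uM, combined with vehicle, GDC0941 450 nM or lapatinib 1 uM, for 24 h. Phospho-S6 (S240/244) immunofluorescence normalised to DAPI and expressed as a per-plate z-score; values are the mean of biological triplicates.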

SMILES | phospho-S6 immunofluorescence (z-score)
CN(C)CCCN1c2ccccc2Sc2ccc(C(F)(F)F)cc21 [Triflupromazine (hydrochloride)] (compound 10 µM) | 2.53
COc1ccc(CCN2CCN(CCCc3ccccc3)CC2)cc1OC [SA4503 (dihydrochloride)] (compound 10 µM) | -0.47
Cc1cc2c(cc1CC(=O)c1sccc1S(=O)(=O)Nc1onc(C)c1Cl)OCO2 [Sitaxsentan (sodium)] (compound 10 µM) | 0.45
O=C(N[C@@H]1CC[C@@H](c2cccc(F)c2F)CN(CC(F)(F)F)C1=O)N1CCC(n2c(=O)[nH]c3ncccc32)CC1 (compound 10 µM) | -0.42
O=C(c1ccc(F)cc1)N1CCC[C@H](c2nc(-c3ccc(F)cc3)no2)C1 (compound 10 µM) | -2.93
OC[C@H]1O[C@@H](n2cnc3c(N[C@@H]4CCc5ccccc54)ncnc32)[C@H](O)[C@@H]1O (compound 10 µM) | 1.18
O=C(O[C@@H]1C[C@@H]2C[C@H]3C[C@H](C1)N2CC3=O)c1c[nH]c2ccccc12 [Dolasetron (Mesylate hydrate)] (compound 10 µM) | 0.62
CN1CCN2c3c(cccc31)[C@@H]1CN(CCCC(=O)c3ccc(F)cc3)CC[C@@H]12 [lumateperone (Tosylate)] (compound 10 µM) | -5.62
Cc1c(CC(=O)O)c2cccnc2n1Cc1ccc(S(C)(=O)=O)cc1C(F)(F)F [Fevipiprant] (compound 10 µM) | -0.9
CC(C(=O)Nc1cc(C#N)ccc1CCCC(=O)O)c1ccc(F)c2ccccc12 (stereo not given) (compound 10 µM) | -0.03
Fc1ccc(-c2cncc(CN3CCN(c4cccc5c4OCCO5)CC3)c2)cc1 [Adoprazine] (compound 10 µM) | -2.49
CCc1nc2c(C)nc(C)cc2n1-c1ccc(CCNC(=O)NS(=O)(=O)c2ccc(C)cc2)cc1 [Grapiprant] (compound 10 µM) | -0.51
CCc1nn(CCCN2CCN(c3cccc(Cl)c3)CC2)c(=O)n1CCOc1ccccc1 [Nefazodone (hydrochloride)] (compound 10 µM) | -1.26
NC1=NCC2c3ccccc3Cc3ccccc3N12 (stereo not given) [Epinastine] (compound 10 µM) | 0.35
O=C(NCCCN1CCC2(CC1)OCc1ccccc12)[C@H]1CCCN1Cc1ccccc1 (compound 10 µM) | -0.4
O=C(O)CCCN1CCC(O[C@@H](c2ccc(Cl)cc2)c2ccccn2)CC1 [Bepotastine (Beslilate)] (compound 10 µM) | 0.56
CCCCC[C@H](O)/C=C/[C@H]1[C@H](O)CC(=O)[C@@H]1C/C=C\CCCC(=O)O [Prostaglandin E2] (compound 10 µM) | -0.52
O=C(O)Cn1c2c(c3cc(F)ccc31)CN(C(=O)c1cccc3ccccc13)CC2 [Setipiprant] (compound 10 µM) | -0.03
OCCOCCN1CCN(C2=Nc3ccccc3Sc3ccccc32)CC1 [Quetiapine] (compound 10 µM) | 0.64
Oc1cc2c(cc1O)C(c1ccccc1)CNCC2 (stereo not given) (compound 10 µM) | 1.06
